# From the supplement of paper PMC4466140
# Experiments:
# Experiment in all cases: SPOT peptide array binding signal intensity (averaged, normalized) (arbitrary units (background-subtracted, floor 0; scale differs between SH3 domains)); higher = stronger binding of the SH3 domain to the peptide
# AgAbp1 = target: AgAbp1
# In short: (§1)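 Detection of bound protein relied on anti-GST antibody, an HRP anti-mouse secondary and luminol, with imaging and quantification in Genespotter. The bound protein was GST-fused SH3 domains from four yeast species, incubated at 10 μg/ml overnight at 4°C in TBS-based blocking buffer on cellulose membranes carrying synthetic 15-mer peptides with cysteines replaced by serines. Binding signal is normalized, background-subtracted spot intensity averaged over replicates, in arbitrary units that differ between domains.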
# AgBbc1 = target: AgBbc1
# In short: as §1
# AgBem1-D1 = target: AgBem1-D1
# In short: as §1
# AgBzz1-D1 = target: AgBzz1-D1
# In short: as §1
# AgBzz1-D2 = target: AgBzz1-D2
# In short: as §1
# AgCyk3 = target: AgCyk3
# In short: as §1
# AgFus1 = target: AgFus1
# In short: as §1
# AgHof1 = target: AgHof1
# In short: as §1
# AgHse1 = target: AgHse1
# In short: as §1
# AgLsb1 = target: AgLsb1
# In short: as §1
# AgLsb4 = target: AgLsb4
# In short: as §1
# AgMyo5 = target: AgMyo5
# In short: as §1
# AgNbp2 = target: AgNbp2
# In short: as §1
# AgRvs167 = target: AgRvs167
# In short: as §1
# AgSho1 = target: AgSho1
# In short: as §1
# AgSla1-D1-D2 = target: AgSla1-D1-D2
# In short: as §1
# AgSla1-D3 = target: AgSla1-D3
# In short: as §1
# CaAbp1-D1 = target: CaAbp1-D1
# In short: as §1
# CaAbp1-D2 = target: CaAbp1-D2
# In short: as §1
# CaBbc1 = target: CaBbc1
# In short: as §1
# CaBem1-D1 = target: CaBem1-D1
# In short: as §1
# CaBzz1-D1 = target: CaBzz1-D1
# In short: as §1
# CaBzz1-D2 = target: CaBzz1-D2
# In short: as §1
# CaCyk3 = target: CaCyk3
# In short: as §1
# CaFus1 = target: CaFus1
# In short: as §1
# CaHof1 = target: CaHof1
# In short: as §1
# CaHse1 = target: CaHse1
# In short: as §1
# CaLsb1 = target: CaLsb1
# In short: as §1
# CaLsb4 = target: CaLsb4
# In short: as §1
# CaMyo5 = target: CaMyo5
# In short: as §1
# CaNbp2 = target: CaNbp2
# In short: as §1
# CaRvs167 = target: CaRvs167
# In short: as §1
# CaRvs167-3 = target: CaRvs167-3
# In short: as §1
# CaSho1 = target: CaSho1
# In short: as §1
# CaSla1-D1-D2 = target: CaSla1-D1-D2
# In short: as §1
# CaSla1-D3 = target: CaSla1-D3
# In short: as §1
# ScAbp1 = target: ScAbp1
# In short: as §1
# ScBbc1 = target: ScBbc1
# In short: as §1
# ScBem1-D1 = target: ScBem1-D1
# In short: as §1
# ScBzz1-D1 = target: ScBzz1-D1
# In short: as §1
# ScBzz1-D2 = target: ScBzz1-D2
# In short: as §1
# ScCyk3 = target: ScCyk3
# In short: as §1
# ScFus1 = target: ScFus1
# In short: as §1
# ScHof1 = target: ScHof1
# In short: as §1
# ScHse1 = target: ScHse1
# In short: as §1
# ScLsb1 = target: ScLsb1
# In short: as §1
# ScLsb2 = target: ScLsb2
# In short: as §1
# ScLsb3 = target: ScLsb3
# In short: as §1
# ScLsb4 = target: ScLsb4
# In short: as §1
# ScMyo3 = target: ScMyo3
# In short: as §1
# ScMyo5 = target: ScMyo5
# In short: as §1
# ScNbp2 = target: ScNbp2
# In short: as §1
# ScPex13 = target: ScPex13
# In short: as §1
# ScRvs167 = target: ScRvs167
# In short: as §1
# ScSho1 = target: ScSho1
# In short: as §1
# ScSla1-D1-D2 = target: ScSla1-D1-D2
# In short: as §1
# ScSla1-D3 = target: ScSla1-D3
# In short: as §1
# SpAbp1-D1 = target: SpAbp1-D1
# In short: as §1
# SpBbc1 = target: SpBbc1
# In short: as §1
# SpBzz1-D1 = target: SpBzz1-D1
# In short: as §1
binder,measurement,setting,value
VRVKKRPLIRPLNSS,SPOT peptide array binding signal intensity,AgAbp1,450
same,SPOT peptide array binding signal intensity,AgBbc1,184
same,SPOT peptide array binding signal intensity,AgBem1-D1,244
same,SPOT peptide array binding signal intensity,AgBzz1-D1,6.5
same,SPOT peptide array binding signal intensity,AgBzz1-D2,215
same,SPOT peptide array binding signal intensity,AgCyk3,6
same,SPOT peptide array binding signal intensity,AgFus1,223
same,SPOT peptide array binding signal intensity,AgHof1,48.5
same,SPOT peptide array binding signal intensity,AgHse1,646
same,SPOT peptide array binding signal intensity,AgLsb1,2.5
same,SPOT peptide array binding signal intensity,AgLsb4,81
same,SPOT peptide array binding signal intensity,AgMyo5,0.5
same,SPOT peptide array binding signal intensity,AgNbp2,220
same,SPOT peptide array binding signal intensity,AgRvs167,2.33
same,SPOT peptide array binding signal intensity,AgSho1,53
same,SPOT peptide array binding signal intensity,AgSla1-D1-D2,442
same,SPOT peptide array binding signal intensity,AgSla1-D3,12.8
same,SPOT peptide array binding signal intensity,CaAbp1-D1,1520
same,SPOT peptide array binding signal intensity,CaAbp1-D2,1190
same,SPOT peptide array binding signal intensity,CaBbc1,278
same,SPOT peptide array binding signal intensity,CaBem1-D1,378
same,SPOT peptide array binding signal intensity,CaBzz1-D1,153
same,SPOT peptide array binding signal intensity,CaBzz1-D2,101
same,SPOT peptide array binding signal intensity,CaCyk3,132
same,SPOT peptide array binding signal intensity,CaFus1,381
same,SPOT peptide array binding signal intensity,CaHof1,1
same,SPOT peptide array binding signal intensity,CaHse1,15
same,SPOT peptide array binding signal intensity,CaLsb1,2
same,SPOT peptide array binding signal intensity,CaLsb4,104
same,SPOT peptide array binding signal intensity,CaMyo5,1.5
same,SPOT peptide array binding signal intensity,CaNbp2,311
same,SPOT peptide array binding signal intensity,CaRvs167,8.5
same,SPOT peptide array binding signal intensity,CaRvs167-3,183
same,SPOT peptide array binding signal intensity,CaSho1,370
same,SPOT peptide array binding signal intensity,CaSla1-D1-D2,534
same,SPOT peptide array binding signal intensity,CaSla1-D3,0.25
same,SPOT peptide array binding signal intensity,ScAbp1,138
same,SPOT peptide array binding signal intensity,ScBbc1,82
same,SPOT peptide array binding signal intensity,ScBem1-D1,70
same,SPOT peptide array binding signal intensity,ScBzz1-D1,11.5
same,SPOT peptide array binding signal intensity,ScBzz1-D2,11
same,SPOT peptide array binding signal intensity,ScCyk3,91.5
same,SPOT peptide array binding signal intensity,ScFus1,156
same,SPOT peptide array binding signal intensity,ScHof1,0.75
same,SPOT peptide array binding signal intensity,ScHse1,1480
same,SPOT peptide array binding signal intensity,ScLsb1,57.8
same,SPOT peptide array binding signal intensity,ScLsb2,5.5
same,SPOT peptide array binding signal intensity,ScLsb3,312
same,SPOT peptide array binding signal intensity,ScLsb4,19
same,SPOT peptide array binding signal intensity,ScMyo3,3
same,SPOT peptide array binding signal intensity,ScMyo5,1.5
same,SPOT peptide array binding signal intensity,ScNbp2,312
same,SPOT peptide array binding signal intensity,ScPex13,0.25
same,SPOT peptide array binding signal intensity,ScRvs167,15.5
same,SPOT peptide array binding signal intensity,ScSho1,386
same,SPOT peptide array binding signal intensity,ScSla1-D1-D2,330
same,SPOT peptide array binding signal intensity,ScSla1-D3,16
same,SPOT peptide array binding signal intensity,SpAbp1-D1,388
same,SPOT peptide array binding signal intensity,SpBbc1,9.75
same,SPOT peptide array binding signal intensity,SpBzz1-D1,150
